PubChem BioAssay AID1159580 (chemical genetic matrix, 2015)
In all, about 5,500 compounds went through this assay and about 2,000 (36%) were called active. Inconclusive results (about 18%) are left out. Cut-off read from the data, not from the text of the source: active = normalized growth mostly below about 0.91 (no sharp cut-off); inconclusive = no clear call, values can overlap the other calls; inactive = mostly above about 0.92. Some of the results follow.

Assay: chemical genetic growth profiling, strain panel (AID 1159580);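 note: tested at 20 µM; growth read once vehicle control cultures reached saturation at 30 °C; 1 = growth at the plate median or of vehicle wells; lower values mean less growth of the strain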
Conditions: S. cerevisiae deletion strains, growth OD

Measured: normalized growth

CN1CCN(C(=O)OC2c3nccnc3C(=O)N2c2ccc(Cl)cn2)CC1 (centres undefined)
inactive: locus YAL021C, strain ccr4, active compounds read low 1 | locus YAL026C, strain drs2, active compounds read low 0.993 | locus YAL030W, strain snc1, active compounds read low 0.997 | locus YBL061C, strain skt5, active compounds read low 0.99 | locus YBR009C, strain hhf1, active compounds read low 1.01 | locus YBR023C, strain chs3, active compounds read low 0.991 | locus YBR171W, strain sec66, active compounds read low 0.997 | locus YBR231C, strain swc5, active compounds read low 0.979 | locus YBR279W, strain paf1, active compounds read low 1.01 | locus YCL011C, strain gbp2, active compounds read low 1 | locus YCL016C, strain dcc1, active compounds read low 0.994 | locus YCL069W, strain vba3, active compounds read low 1 | locus YCR088W, strain abp1, active compounds read low 0.996 | locus YDL005C, strain med2, active compounds read low 0.99 | locus YDL040C, strain nat1, active compounds read low 0.981 | locus YDR001C, strain nth1, active compounds read low 0.992 | locus YDR069C, strain doa4, active compounds read low 0.991 | locus YDR137W, strain rgp1, active compounds read low 0.998 | locus YDR159W, strain sac3, active compounds read low 1.01 | locus YDR195W, strain ref2 0.959 | locus YDR297W, strain sur2, active compounds read low 0.979 | locus YDR334W, strain swr1, active compounds read low 0.983 | locus YDR335W, strain msn5, active compounds read low 1 | locus YDR392W, strain spt3, active compounds read low 1.02 | locus YEL003W, strain gim4, active compounds read low 1 | locus YEL037C, strain rad23, active compounds read low 0.994 | locus YEL061C, strain CIN8 (second series), active compounds read low 0.993 | locus YER015W, strain faa2, active compounds read low 0.99 | locus YER016W, strain bim1, active compounds read low 1.01 | locus YER111C, strain swi4, active compounds read low 1 | locus YER155C, strain BEM2 (second series), active compounds read low 0.999 | locus YFR010W, strain ubp6, active compounds read low 0.987 | locus YGL167C, strain pmr1, active compounds read low 0.986 | locus YGL173C, strain kem1, active compounds read low 0.976 | locus YGL227W, strain vid30, active compounds read low 0.976 | locus YGL240W, strain doc1, active compounds read low 1 | locus YGL253W, strain hxk2, active compounds read low 0.994 | locus YHR013C, strain ard1, active compounds read low 0.98 | locus YHR027C, strain rpn1, active compounds read low 1 | locus YHR030C, strain SLT2, active compounds read low 1.02 | locus YHR079C, strain IRE1, active compounds read low 1.01 | locus YHR142W, strain chs7, active compounds read low 1.01 | locus YJL092W, strain hpr5, active compounds read low 0.984 | locus YJL095W, strain BCK1 (second series), active compounds read low 0.97 | locus YJL095W, strain BCK1, active compounds read low 1.01 | locus YJL115W, strain asf1, active compounds read low 0.995 | locus YJL129C, strain trk1, active compounds read low 0.956 | locus YJL154C, strain vps35, active compounds read low 0.993 | locus YJL164C, strain tpk1, active compounds read low 1.01 | locus YJL166W, strain qcr8, active compounds read low 0.998 | locus YJL187C, strain SWE1, active compounds read low 0.994 | locus YJR066W, strain TOR1, active compounds read low 0.935 | locus YKL160W, strain elf1, active compounds read low 0.984 | locus YKR026C, strain gcn3, active compounds read low 0.988 | locus YKR091W, strain srl3, active compounds read low 0.995 | locus YLL001W, strain dnm1, active compounds read low 0.971 | locus YLL026W, active compounds read low 1 | locus YLL041C, strain sdh2, active compounds read low 1.01 | locus YLR027C, strain aat2, active compounds read low 1 | locus YLR113W, strain HOG1, active compounds read low 1 | locus YLR221C, strain rsa3, active compounds read low 0.987 | locus YLR258W, strain gsy2, active compounds read low 1.01 | locus YLR262C, strain YPT6 (second series), active compounds read low 1 | locus YLR320W, strain mms22, active compounds read low 1.01 | locus YLR342W, strain FKS1, active compounds read low 0.995 | locus YLR357W, strain rsc2, active compounds read low 0.978 | locus YLR370C, strain arc18, active compounds read low 0.998 | locus YLR384C, strain iki3, active compounds read low 0.994 | locus YML120C, strain ndi1, active compounds read low 0.985 | locus YMR058W, strain fet3, active compounds read low 1 | locus YMR125W, strain sto1, active compounds read low 0.946 | locus YMR129W, active compounds read low 1 | locus YMR205C, strain PFK2, active compounds read low 0.99 | locus YMR231W, strain pep5, active compounds read low 0.99 | locus YNL071W, strain lat1, active compounds read low 1 | locus YNL183C, strain NPR1, active compounds read low 0.957 | locus YNL209W, strain ssb2, active compounds read low 1.01 | locus YNL248C, strain rpa49, active compounds read low 0.989 | locus YNL322C, strain KRE1 (second series), active compounds read low 0.976 | locus YNR049C, strain mso1, active compounds read low 1 | locus YOR001W, strain rrp6, active compounds read low 0.973 | locus YOR070C, strain gyp1, active compounds read low 0.998 | locus YOR080W, strain dia2, active compounds read low 0.987 | locus YOR083W, strain WHI5, active compounds read low 0.983 | locus YOR106W, strain vam3, active compounds read low 0.98 | locus YOR231W, strain MKK1, active compounds read low 1.01 | locus YOR265W, strain rbl2, active compounds read low 0.993 | locus YOR270C, strain vph1, active compounds read low 0.967 | locus YOR290C, strain snf2, active compounds read low 1.01 | locus YPL051W, strain arl3, active compounds read low 0.988 | locus YPL078C, strain atp4, active compounds read low 0.979 | locus YPL106C, strain sse1, active compounds read low 1.05 | locus YPL240C, strain hsp82, active compounds read low 1 | locus YPL256C, strain CLN2, active compounds read low 1.01
